In the library only some 2.7% were active in any assay of this set; here they are far more common.
MsrA inhibitor: inhibitors of bovine MsrA; 360,000 compounds, 0.75% hits; inhibition, % at 15.5 µM; purified bovine MsrA, absorbance read-out; in the data active = inhibition above about 4.5%
rCAG RNA binder: binds r(CAG) RNA repeats. AID 651821. r(CAG) RNA repeat, TO-PRO-1 dye displacement fluorescence. 370,000 compounds, 1.3% hits. inhibition, % at 3 µM;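 active = inhibition above the plate cutoff, the mean of all test compounds on that plate plus 3 SD, cut at about 35% in these data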;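 also: higher means more dye released from RNA so lower well fluorescence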
NadD inh: blocks S. aureus nicotinate mononucleotide adenylyltransferase. purified NadD enzyme, colorimetric absorbance read-out. inhibition, % at 20 µM. 360,000 compounds, 0.78% hits. AID 602399; in the data active = inhibition above about 26%
MsrA act: activates bovine MsrA enzyme | 360,000 compounds, 0.3% hits | activation, % at 10.6 µM | purified bovine MsrA, absorbance read-out | AID 602163; in the data active = activation above about 7.5%
rCAG binder conf: r(CAG) RNA repeat binding, confirmation; inhibition, % at 3 µM; shares compounds with rCAG RNA binder; 4,300 compounds, 70% hits; TO-PRO-1 dye displacement fluorescence;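 active = inhibition above a per-plate cutoff, the mean inhibition of sample wells plus 3 SD, cut at about 35% in these data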;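 also: loss of TO-PRO-1 fluorescence as compound displaces dye from 1x1 AA loop RNA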
dCAG dye counter: DNA CAG dye complex inhibition counter-screen | shares compounds with rCAG RNA binder | d(CAG) DNA oligo TO-PRO-1 dye displacement, fluorescence | inhibition, % at 3 µM | 4,300 compounds, 94% hits | AID 652068;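 active = inhibition above its plate's cutoff, the mean test-well inhibition plus 3 SD, cut at about 4.8% in these data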;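 also: hits displace the dye from DNA and so lower well fluorescence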
dCAG dye DR: counter-screen for rCAG binders: inhibitors of DNA CAG TO-PRO-1 complex; shares compounds with rCAG RNA binder; DNA CAG/GTC duplex TO-PRO-1 dye displacement fluorescence; IC50, µM; 250 compounds, 20% hits; AID 686960; in the data active = IC50 below about 10 µM
Each line names hits and unclear results; the compound was inactive in the other large screens (follow-up assays come after a bar, where shown).

C=CCN1C(=O)[C@@H](CC(=O)N2CCOCC2)[C@]2(C(=O)OCC)CCCCC/C=C/12	none (no result: MsrA inhibitor, NadD inh, MsrA act)
COc1cccc(/C=C2/NC(=O)NC2=O)c1OCC(=O)Nc1ccccc1	none
Cc1ccccc1N1CCN(S(=O)(=O)c2nnc(NC(=O)c3ccco3)s2)CC1	rCAG RNA binder 43.1 | rCAG binder conf 71.9 | dCAG dye counter 25.7 | dCAG dye DR inactive
COc1ccc(SC[C@H](C)CN2CC[C@H](C(C)(C)C)CCC2=O)cc1	none
O=[N+]([O-])c1cccc(-c2ccc(/C=N/NC(=S)Nc3cccc(F)c3)o2)c1	rCAG RNA binder 39.1 | rCAG binder conf inactive | dCAG dye counter 13.2
CC(=O)c1ccc(NC(=O)CN2C(=O)/C(=C/C=C/c3ccccc3)SC2=S)cc1	rCAG RNA binder 38.4, NadD inh 35.9 | rCAG binder conf inactive | dCAG dye counter 15.5
CCOc1ccc([C@@H]2CC=C(C(=O)O)[C@H](c3ccc(F)cc3)N2S(=O)(=O)c2ccc(C)cc2)cc1	rCAG RNA binder 52 | rCAG binder conf 51 | dCAG dye counter 15
CCN(CC)CCCNC(=O)c1oc(=O)c2ccccc2c1-c1ccc(C)cc1	none (no result: MsrA inhibitor, NadD inh, MsrA act)
CC1(C)NC(=O)N(CC(O)CN(c2ccccc2)S(=O)(=O)c2ccc([N+](=O)[O-])cc2)C1=O (stereo unspecified)	none
CCc1ccc([C@@H]2CC=C(C(=O)O)[C@H](c3ccc(C(C)(C)C)cc3)N2S(=O)(=O)c2ccc(C)cc2)cc1	rCAG RNA binder 92 | rCAG binder conf 85 | dCAG dye counter 53
O=[N+]([O-])c1ccc(N=Nc2c(Cl)cc(O)cc2Cl)cc1	none
Nc1ccc(S(=O)(=O)NC2=NCCCCC2)cc1	none
NS(=O)(=O)c1ccc(N/N=C/c2ccccc2C(=O)O)c([N+](=O)[O-])c1	none
COc1ccccc1Cc1c(C(C)(C)C)nc2ccc(C)cn12	none
CCCCOc1cccc(C(=O)Nc2ccc(S(=O)(=O)Nc3nnc(CC)s3)cc2)c1	rCAG RNA binder 79.8 | rCAG binder conf 73.2 | dCAG dye counter 37.1
COC(=O)c1sc(-c2ccc(C(C)(C)C)cc2)cc1NC(=O)CCC(=O)O	rCAG RNA binder 72.5 | rCAG binder conf 72.4 | dCAG dye counter 29.3
COc1ccc(Cc2noc(CN(C)CCN3CCc4ccccc4C3)n2)cc1OC	none
COC(=O)[C@@H]1C[C@@]2(c3ccccc3)c3ccccc3N(S(=O)(=O)c3ccccc3)[C@H]2N1C(=O)CNC1CCCCC1	none (no result: MsrA inhibitor, NadD inh, MsrA act)
Clc1ccccc1-c1nn2c(-c3cc(-c4ccccc4)n[nH]3)nnc2s1	none (no result: MsrA inhibitor, NadD inh, MsrA act)
CCOC(=O)c1c(NC(=O)CSc2ncnc3ccccc23)sc(C)c1C	none
COc1ccccc1NC(=O)Nc1nc(CC(=O)NC2CCCC2)cs1	none
CCOC(=O)c1ccc(NC(=O)c2ncn3c2C(=O)NC[C@@H]3C)cc1	none
Cc1c(C(=O)O)cccc1-n1c(C)cc(/C=N/Nc2ccc([N+](=O)[O-])cn2)c1C	none
Cc1ccc(-c2ccc(/C=N/NC(=S)Nc3ccccc3)o2)cc1[N+](=O)[O-]	rCAG RNA binder 42.5 | rCAG binder conf inactive | dCAG dye counter 15.9
CSCC[C@H](NC(=O)Cc1c(C)c2cc3c(C)c(C)oc3cc2oc1=O)C(=O)N[C@@H](C(=O)O)c1ccccc1	rCAG RNA binder 40.4 | rCAG binder conf 46.7 | dCAG dye counter 13.6
Cc1ccc2nc(-c3cccc(Br)c3)c(Cc3cccc(F)c3)n2c1	none (no result: NadD inh, MsrA act)
O=C(c1[nH]c(C(F)(F)F)nc1-c1ccccc1)N1CCN(c2ccccn2)CC1	none
CC(/C=C1\SC(=S)N(CCCC(=O)Nc2ccc(C(=O)O)cc2)C1=O)=C\c1ccccc1	rCAG RNA binder 73.8 | rCAG binder conf 85.1 | dCAG dye counter 53.4
COc1ccc(NC(=O)Nc2nnc(-c3ccncc3)s2)cc1	rCAG RNA binder 41.8 | rCAG binder conf inactive | dCAG dye counter 8.9
O=C1NN(c2ccccc2)C(=O)/C1=C\c1cccc(OC(=O)c2cccs2)c1	rCAG RNA binder 37 | rCAG binder conf 68 | dCAG dye counter 28
CCN(c1ccccc1C)S(=O)(=O)c1nnc(NC(=O)c2ccco2)s1	rCAG RNA binder 41.0 | rCAG binder conf inactive | dCAG dye counter 6.9
CCOC(=O)c1csc(N)n1	none
CCCc1cc(=O)oc2cc(C)c(CN3CCCC3)c(O)c12	rCAG RNA binder 36.8, NadD inh 29.4 | rCAG binder conf inactive | dCAG dye counter 11.7
Cc1ncc(CN2CCCC(C(=O)Nc3ccc(-c4ccco4)cc3)C2)n1C (stereo unspecified)	none
O=C(NCCN1CCOCC1)c1ccccc1N1C(=O)[C@@H]2Cc3c([nH]c4ccccc34)C(c3ccccc3)N2C1=O (stereo partly specified)	none
COc1cc(NC(=O)NNC(=O)c2cc3occc3n2C)cc(OC)c1OC	none
Cc1ccc(S(=O)(=O)N2[C@@H](c3ccc(Cl)cc3)C(C(=O)O)=CC[C@H]2c2ccc(Cl)c(Cl)c2)cc1	rCAG RNA binder 85.7 | rCAG binder conf 85.7 | dCAG dye counter 59.0
Cc1c(Cc2ccccc2)c(=O)oc2c(C)c(OC(C)C(=O)N[C@@H](Cc3ccccc3)C(=O)O)ccc12 (stereo partly specified)	rCAG RNA binder 48.2 | rCAG binder conf 61.3 | dCAG dye counter 22.5
Clc1ccc(CNc2ncnc3[nH]ncc23)c(Cl)c1	none
COc1cc(C(=O)Nc2scc(-c3ccc(Br)cc3)c2C(=O)O)cc(OC)c1OC	rCAG RNA binder 39.4 | rCAG binder conf 85.5 | dCAG dye counter 53.3
COC(=O)C[C@H]1CC[C@H]2[C@H](COc3ccc(NS(=O)(=O)c4ccccc4C)cc3C(=O)N2C)O1	none (no result: MsrA inhibitor, NadD inh, MsrA act)
CC(C)c1ccc(-c2csc(NC(=O)c3cccs3)c2C(=O)O)cc1	rCAG RNA binder 82.8 | rCAG binder conf 76.6 | dCAG dye counter 32.8 | dCAG dye DR 7.83
CCc1nnc(NS(=O)(=O)c2ccc(NC(=O)Nc3ccc(OC)cc3)cc2)s1	rCAG RNA binder 54.1 | rCAG binder conf inactive | dCAG dye counter 6.9
COc1ccc(O)c(C(=O)c2cnc3nc4ccccc4n3c2)c1	rCAG RNA binder 39.6 | rCAG binder conf inactive | dCAG dye counter 6.5
COC(=O)c1sc(-c2ccc(Cl)cc2)cc1NC(=O)COCC(=O)O	rCAG RNA binder 45.5 | rCAG binder conf 52.0 | dCAG dye counter 11.6 | dCAG dye DR inactive
Cc1ccsc1/C=N\Nc1cn[nH]c(=O)c1Cl	none
O=C(O)c1cc(O)c2c(c1)[C@H]([C@H]1c3cc(C(=O)O)cc(O)c3C(=O)c3c(O[C@@H]4O[C@H](CO)[C@@H](O)[C@H](O)[C@H]4O)cccc31)c1cccc(OC3O[C@H](CO)[C@@H](O)[C@H](O)[C@H]3O)c1C2=O (stereo partly specified)	rCAG RNA binder 100.5, NadD inh 68.4 | rCAG binder conf 99.4 | dCAG dye counter 89.6
O=C1NC(=O)/C(=C/c2ccccc2OCc2ccccc2)S1	rCAG RNA binder 67.1 | rCAG binder conf 60.2 | dCAG dye counter 15.6
O=C(Nc1cc(S(=O)(=O)N2CCOCC2)ccc1O)c1ccc2c(c1)S(=O)(=O)c1ccccc1C2=O	rCAG RNA binder 42.5 | rCAG binder conf 68.7 | dCAG dye counter 30.7
Cc1cccc(N(CC(=O)NC2CCCCC2)C(=O)CCCC(=O)Nc2ccccn2)c1	none

Bioassay records from PubChem.
